Assay outcomes from PubChem BioAssay.
Rows were chosen to be rich in hits. Some 0.93% of all compounds tested hit in one or more screens of this group.
TAR Tat displ: HIV-1 TAR-Tat binding disruption; HIV-1 TAR RNA, Tat peptide displacement FRET; active compounds read high; z-score (concentration not given with the values); 100,000 compounds, 0.6% hits; active = z-score of 3 or more in at least 2 runs
CDC25B-CDK2 inh: human CDC25B-CDK2/CyclinA binding inhibition; P30305+P24941; HTRF CDC25B-CDK2/CyclinA binding, anti-His/anti-Flag; active compounds read high; z-score (concentration not given with the values); 94,000 compounds, 0.72% hits; AID 1259370; in the data active = z-score above about 3.2
Active calls of the source: *; · = not tested or not shown.

SMILES | TAR Tat displ | CDC25B-CDK2 inh
CC1CN(C)C(C)C(/C=C(/C#N)C(N)=S)C1=O (configuration not stated) | · | 7.9*
O=C(O)c1ccnc(-c2cc(C(=O)O)ccn2)c1 | · | -0.69
CCOC(=O)c1nn(-c2ccc(Cl)cc2)c(=O)c(C#N)c1C | 0.3 | -1.2
Cc1ccc(CNC(=O)Cn2ncn3c(c(-n4cccc4)c4c5c(sc43)CCCC5)c2=O)cc1 | 12* | 0.9
O=S(=O)(NCCCc1ccccc1)c1ccc(N2CCCCS2(=O)=O)cc1 | 0.54 | ·
COc1ccc(/C=C/c2cc(O)cc(O[C@@H]3O[C@H](CO)[C@@H](O)[C@H](O)[C@H]3O)c2)cc1O | 0.87 | ·
O=C(O)c1cnc2ccc(Cl)cc2c1N1CCOCC1 | 1.1 | -0.78
CC(C)(C)c1ccc(/C(N)=N/OC(=O)c2ccc3c(c2)CCO3)cc1 | · | -2
CCc1ccc(S(=O)(=O)Nc2cc3c4c(oc3c3ccccc23)CCCC4=O)cc1 | · | 18*
O=C(Nc1nn2c(-c3ccco3)nnc2s1)c1cccc(F)c1 | -2.6 | -2.1
Cc1nc2ccccc2c2c1C(=O)N(CC(C)C)C2=O | -0.86 | -0.98
O=C(O)c1cc(N(Cc2ccccc2O)Cc2cc(O)ccc2O)ccc1O | 34* | ·
O=C(CSc1n[nH]c(-c2ccncc2)n1)c1c[nH]c2ccccc12 | -0.52 | 6.8*
C=CCOc1ccc(C2C3=C(CC(C)(C)CC3=O)NC3=C2C(=O)CC(C)(C)C3)cc1 | -0.05 | -0.83
CC1(C)CC(=O)C2=C(C1)NC1=C(C(=O)c3ccccc31)C2c1ccc([N+](=O)[O-])o1 (configuration not stated) | 1.2 | 0.25
CSc1ccc(CNC(=O)CN=C2NS(=O)(=O)C(c3ccc(C)c(C)c3)=C2C)cc1 | 1.8 | ·
Cc1c(C(=O)N2CCN(c3ccccc3)CC2)sc2ncnc(N3CCN(c4ccccn4)CC3)c12 | 1.2 | -1.7
Cc1ccc(C(=O)Nc2cnc3sc4c(n3c2=O)CCC(C(C)(C)C)C4)cc1 (configuration not stated) | 0.3 | 0.92
c1ccc(-c2c3ssnc-3c3ccccc23)cc1 | · | 17*
CCN1CCN(c2cc(NC(C)C)c3c4c(onc24)-c2ccccc2C3=O)CC1 | 5.7* | -1.8
COC(=O)c1sc(NC(=O)CSc2ncnc3sc4c(c23)CCC4)c(C(=O)OC)c1C | · | -2.8
COC(=O)c1cccc(NC(=O)Nc2ccccc2)c1 | · | -2
CC(=O)Nc1ccc(-n2nncc2-c2ccco2)cc1 | 1.3 | ·
Cc1c(C(=O)O)sc2ncnc(Nc3ccc4c(c3)OCCO4)c12 | 25* | ·
CCCc1c(C)nc2ncnn2c1Nc1cc(C)cc(C)c1 | -0.47 | -1.6
SMILES | TAR Tat displ | CDC25B-CDK2 inh
CC(=O)Oc1cc2c(C(=O)NC3CCS(=O)(=O)C3)c(C)oc2c2ccccc12 (configuration not stated) | -7.7 | 10*
COc1ccc2ccccc2c1C1CC(=O)N2CN(Cc3ccco3)CSC2=C1C#N (configuration not stated) | 0.91 | 5.8*
CCC(Oc1ccc2c3c(c(=O)oc2c1C)CCC3)C(=O)OC(C)C (configuration not stated) | · | -1.7
COCc1cc(C)nc2sc3c(c12)NCN(C1CCCCC1)C3=O | 1.6 | -3
O=c1cc2nc(-c3ccco3)nc(SCc3cc(=O)n4nc(C5CCCCC5)sc4n3)n2[nH]1 | 3.3* | ·
COc1ccc2c(c1OC)C(=O)O[C@@H]2[C@H]1c2c(cc3c(c2OC)OCO3)CCN1C | 4.3 | -1.4
COc1ccc2c(c1)OCC(Cc1ccc(OC)c(OC(C)=O)c1)C2=O (configuration not stated) | 1.1 | ·
CCn1c(CC2C(=O)N(Cc3ccccc3)c3ccc(Br)cc32)nc2ccccc2c1=O (configuration not stated) | 2.3 | 0.38
COc1ccc2ccccc2c1C1CC(=O)N2CN(C3CCCCC3)CSC2=C1C#N (configuration not stated) | -1.6 | 6.1*
CCOC(=O)N1CCN(c2cc(NCC(=O)O)c3c4c(onc24)-c2ccccc2C3=O)CC1 | -6.2 | 3.2*
Nc1ccc(-c2nc3cc4sc(-c5ccc(N)cc5)nc4cc3s2)cc1 | 35* | 4.5*
Oc1ccc(CN2CCCCC2)c2cccnc12 | 1.3 | 14*
O=C(NCCc1c[nH]c2ccccc12)c1noc2c1CCc1sccc1-2 | -1 | ·
COc1ccc(Cc2nc3ccccc3n2CC(O)COc2ccccc2)cc1 (configuration not stated) | 1.1 | 0.23
Cc1cc(C)c2c(-n3cccc3)c(C(=O)NCc3cccs3)sc2n1 | -0.85 | -1.3
CC1CCC(NC(=O)C2(C)Cn3c(ccc3-c3ccco3)C(=O)N2Cc2cccs2)CC1 (configuration not stated) | 0.47 | ·
O=C(c1cnn2cc(Br)cnc12)N1CCCC1c1ccccc1F (configuration not stated) | 1.6 | 0.63
COc1ccc(NC(=O)Nc2nnc(COc3ccccc3F)s2)cc1 | 1.2 | 4.7*
Cc1cc2c3c([nH]c2cc1S(=O)(=O)N1CCC(c2ccccc2)C1)CCCC3=O (configuration not stated) | -1.5 | ·
COc1cc(NC(=O)Cn2nc3c(cc2=O)CCCC3)cc(OC)c1 | 0.68 | ·
Cc1ccccc1N1CSC2=C(C#N)C(c3cccc(F)c3)CC(=O)N2C1 (configuration not stated) | -1.5 | 8*
COc1cccc2c(=O)c(NC(=O)NCc3ccco3)c[nH]c12 | -0.6 | -2
